Only some compounds are listed: those with a hit (about 4.8% of all), similar ones and a draw of the others.
USP1-UAF1 inh: Inhibitors of USP1/UAF1: Primary Screen; Ubiquitin carboxyl-terminal hydrolase 1 (Homo sapiens), O94782; recombinant USP1/UAF1, Ub-Rhodamine cleavage fluorescence; Potency, µM (series often up to 57.1 µM), most hits filed as inhibitors; hit rate 0.23% among 390,000; further: nearly all actives have a fitted effect of over 60% in size
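USP1/UAF1 complex at 1 nM was preincubated with compound for 15 min at room temperature, then Ub-Rho substrate (150nM final) was added. Fluorescence (480/540 nm) was read kinetically, 6 reads every 60 seconds.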
USP2a block: qHTS Assay for Inhibitors of Ubiquitin-specific Protease USP2a Using CHOP2 as the Reporter | Ubiquitin carboxyl-terminal hydrolase 2 (Homo sapiens), O75604 | USP2 core, Ub-CHOP2 coupled fluorogenic reporter, 485/531 | Potency, µM (titrated, usually from 38.3 µM), actives largely listed as inhibitors | hit rate 0.01% among 330,000 | AID 463254, 2010
Target sequence (O75604 whole entry, looked up): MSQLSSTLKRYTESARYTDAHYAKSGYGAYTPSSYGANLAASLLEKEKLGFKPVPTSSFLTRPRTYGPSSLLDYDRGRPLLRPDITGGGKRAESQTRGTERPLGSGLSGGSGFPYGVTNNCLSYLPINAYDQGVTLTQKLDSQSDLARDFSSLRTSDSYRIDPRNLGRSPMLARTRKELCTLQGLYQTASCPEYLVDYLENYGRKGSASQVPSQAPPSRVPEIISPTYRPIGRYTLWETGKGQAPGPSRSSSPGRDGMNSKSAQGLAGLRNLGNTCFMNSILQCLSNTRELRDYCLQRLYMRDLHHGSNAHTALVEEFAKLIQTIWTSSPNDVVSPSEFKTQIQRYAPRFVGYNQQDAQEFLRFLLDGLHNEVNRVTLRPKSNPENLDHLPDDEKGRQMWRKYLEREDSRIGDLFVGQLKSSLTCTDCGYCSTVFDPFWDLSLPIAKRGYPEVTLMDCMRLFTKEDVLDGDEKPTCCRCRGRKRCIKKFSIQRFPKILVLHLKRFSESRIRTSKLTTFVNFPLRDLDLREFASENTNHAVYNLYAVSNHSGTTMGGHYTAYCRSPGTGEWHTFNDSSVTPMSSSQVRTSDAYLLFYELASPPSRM
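Cell-free coupled assay: 10nM USP2 core preincubated 30min RT with compound in Tris-HCl pH 8.0/CaCl2/CHAPS buffer, then 25nM Ub-CHOP2 and 25nM reporter substrate; fluorescence (Ex 485/Em 531) read after 60min RT, normalized to NEM inhibition, concentration-response curves fitted.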
IL1B secr inh: qHTS for Inhibitors of Inflammasome Signaling: IL-1-beta AlphaLISA Primary Screen. activity change, % at 57.5 µM. hit rate 4.7% among 360,000. THP-1 LPS/ATP IL-1B secretion, AlphaLISA, 16 h; stronger effect = lower value; in the data active means activity change below about -50%; inconclusive means mostly about -30% to -49%
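Secreted IL-1B measured by AlphaLISA bead assay after 16 h compound exposure of THP-1 cells; compounds (final up to 57.5 uM) added 1 h before LPS (250 ng/mL) and ATP (1.25 mM) stimulation; lower signal means less secretion.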
ATXN viability: Viability Counterscreen for Primary qHTS for Inhibitors of ATXN expression; hit rate 0.49% among 400,000; AID 651635, 2014; S2 cells (HEK-293 line with an ATXN2-luciferase reporter) viability, CellTiter-Fluor protease fluorescence, 24 h; Potency, µM (doses to about 56.7 µM), actives largely listed as cytotoxic; further: nearly all actives have a fitted effect of over 40% in size
ATXN2 expr inh: Primary qHTS for Inhibitors of ATXN expression; HEK-293 ATXN2-luciferase reporter, luminescence, 24 h; Potency, µM (doses to about 57 µM), hits mostly inhibitors; hit rate 0.72% among 360,000; AID 1745845, 2022; further: nearly all actives have a fitted effect of over 55% in size
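ATXN2-luciferase reporter cells (luciferase flanked by upstream and downstream ATXN2 gene portions) were treated 24 h at 37 °C with compounds at up to 57 uM. SteadyGlo luminescence gave expression; GF-AFC fluorescence gave viability.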
Each line names hits and unclear results; the compound was inactive in the other large screens. Unless noted, the call rests on the fitted dose curve; in most records, active means well fitted curve in the direction sought with a large enough effect; inconclusive means small, poorly fitted or top-dose-only effect, or another doubt; inactive means no such curve, though single readings can be large; an effect the other way counts as inactive or inconclusive.

COc1ccc(-c2csc(NC(=O)c3c(C)noc3C)n2)cc1	IL1B secr inh -52
Cc1ccc2nc(Cl)c(/C=N/Nc3nc(C)cc(C)n3)c(=O)n2c1	IL1B secr inh -97.2
CCN1C=CC(=C2C(=O)c3ccccc3C2=O)C=C1	IL1B secr inh inconclusive, ATXN viability inconclusive, ATXN2 expr inh 1.12µM
Clc1cccc(CNCCNCc2cccc(Cl)c2)c1	IL1B secr inh -53.0, ATXN viability inconclusive
C=CCNC(=O)C(C#N)c1nc2ccccc2nc1N1CCN(Cc2ccccc2)CC1 (centres undefined)	USP1-UAF1 inh inconclusive, USP2a block inconclusive
Cc1ccc(NC(=O)c2cc(-c3ccccc3)nn2-c2ccccc2)cc1	IL1B secr inh inconclusive
Cc1c(C(=O)NCc2ccco2)sc(=O)n1Cc1ccc(S(C)(=O)=O)cc1	IL1B secr inh inconclusive (no result: USP1-UAF1 inh, USP2a block)
CC(=O)O[C@H]1CC(C)(C)C(=C=C/C(C)=C/C=C/C(C)=C/C=C/C=C(C)/C=C/C=C(\C)C(=O)C[C@@]23O[C@]2(C)C[C@@H](O)CC3(C)C)[C@](C)(O)C1	IL1B secr inh -63.3, ATXN viability inconclusive, ATXN2 expr inh inconclusive
Cc1cc(C)cc(-n2c(SCC(=O)NC3CCCCC3)nc3c([nH]c4ccccc43)c2=O)c1	none (no result: USP2a block, IL1B secr inh)
O=C(CN1Cc2ccccc2OC(c2ccsc2)C1)NCC1OCCc2ccccc21 (centres undefined)	none (no result: USP1-UAF1 inh, USP2a block, IL1B secr inh, ATXN2 expr inh)
COc1ccccc1C=CC(=O)C=Cc1ccccc1OC	IL1B secr inh -104, ATXN2 expr inh 17µM (no result: USP2a block, ATXN viability)
O=C1C(Cl)=C(N2CCN(c3ccccc3[N+](=O)[O-])CC2)C(=O)c2ccccc21	USP1-UAF1 inh inconclusive, IL1B secr inh -104, ATXN viability inconclusive
Cc1cc(N2CCN(S(=O)(=O)c3ccc(Cl)cc3)CC2)c2ccccc2n1	IL1B secr inh -64.3, ATXN viability inconclusive, ATXN2 expr inh inconclusive
CCn1cc(CN2CCCC(C(=O)Nc3ccc(-c4nc5ccccc5[nH]4)cc3)C2)c(C)n1 (centres undefined)	USP1-UAF1 inh inconclusive, IL1B secr inh inconclusive
CNc1nc(NCc2cccc(OC)c2)c2sccc2n1	ATXN viability inconclusive (no result: USP1-UAF1 inh, USP2a block)
CN1CCN(Cc2nc3ccccc3c(=O)n2Cc2nc(-c3ccccc3F)cs2)CC1	IL1B secr inh inconclusive
COc1ccc(OC)c(CNC(=O)c2cc3cc4ccc(OC)cc4nc3o2)c1	none (no result: USP2a block, IL1B secr inh)
CCOc1ccc(CN2CCNC(=O)C2CC(=O)NC2CCOCC2)cc1 (centres undefined)	none
CC(C)(S)C(=O)N[C@@H](CS)C(=O)O	none (no result: USP1-UAF1 inh, USP2a block, IL1B secr inh, ATXN2 expr inh)
COc1ccccc1N=Cc1nc(-c2ccccc2)oc1OC(C)=O	ATXN viability inconclusive
COC(=O)[C@@]12C[C@@H](CC(=O)NCc3ccc(C)o3)C(=O)N(Cc3ccccc3)C1=CCC(C)(C)C2	none (no result: USP1-UAF1 inh, USP2a block, ATXN viability, ATXN2 expr inh)
O=S(=O)(c1ccc(Cl)cc1)N1CCC2(CC1)CO2	IL1B secr inh -57
Cc1ccc(CSc2sc(C(=O)c3ccccc3)c(N)c2C#N)cc1	none
COc1ccc(OC)c(-c2cc(C(=O)Nc3c(C)nn(Cc4ccc(C)cc4)c3C)no2)c1	none (no result: USP2a block, IL1B secr inh)
CC1C(=O)N(Cc2cn(CCC3OCCO3)nn2)CCS(=O)(=O)N1Cc1ccc(-c2ccc(Cl)cc2)cc1 (centres undefined)	ATXN viability 31.6µM, ATXN2 expr inh inconclusive (no result: USP2a block)
COc1ccccc1/C=C/C(=O)NC(=S)NCC1CCCO1 (centres undefined)	IL1B secr inh -62
c1ccc(COc2ccc(OCCCNC3CCCC3)cc2)cc1	IL1B secr inh -96
CCOc1ccc2[nH]c3c(N4CCN(c5ccccn5)CC4)ncnc3c2c1	IL1B secr inh -77, ATXN2 expr inh inconclusive
O=P(O)(O)OC(Cn1cncn1)(Cn1cncn1)c1ccc(F)cc1F	none (no result: USP1-UAF1 inh, USP2a block, IL1B secr inh, ATXN2 expr inh)
Cc1sc2nc(CN3CCOCC3)nc(Cl)c2c1C	IL1B secr inh -95.7
O=C1COc2ccc(-c3csc(NCCc4ccccc4)n3)cc2N1	IL1B secr inh -76
C=CCNCCCCOc1ccccc1-c1ccccc1	IL1B secr inh -85
COc1ccc(N2CCN(C(=S)Nc3ccccc3)CC2)cc1	none
COC(=O)CC(=O)CSc1nc2cc(C(=O)NCC(C)C)ccc2c(=O)n1CCc1ccccc1	none (no result: USP2a block, IL1B secr inh)
